Screening data (PubChem)
Shown are actives, neighbours in structure and some others; about 5.1% of the full set was active somewhere.
Tau FP inhib: qHTS for Inhibitors of Tau Fibril Formation, Fluorescence Polarization; Microtubule-associated protein tau (Homo sapiens), P10636; 280,000 tested, 0.39% active; Potency, µM (doses to about 57.7 µM), inactives show at the top dose activity, negative = inhibition, most hits filed as inhibitors; K18 P301L tau heparin fibrillization, Alexa594 FP, 6 h; AID 1468, 2008; further: potency means the concentration at half of the fitted maximal effect; nearly all actives have a fitted effect of over 55% in size
Target sequence (P10636 561-689 P618L limits assumed): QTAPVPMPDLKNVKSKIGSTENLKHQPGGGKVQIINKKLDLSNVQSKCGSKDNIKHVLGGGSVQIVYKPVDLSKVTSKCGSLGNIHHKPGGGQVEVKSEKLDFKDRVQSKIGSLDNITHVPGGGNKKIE
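Human K18 P301L fragment (15 uM unlabeled plus 0.24 uM Alexa 594-labeled) in 100 mM sodium acetate pH 7 with compound, aggregation induced by 20 uM heparin for 6 hr at 37 C. ThT (30 uM) added for 1 hr, then Alexa 594 FP read.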
PNC assembly inh: High Content Assay for Compounds that inhibit the Assembly of the Perinucleolar Compartment; PC3M PTB-GFP, PNC prevalence imaging, 16 h; stronger effect = lower value; 140,000 tested, 3.1% active; activity change (PNC), negative = inhibition, % at 10 µM;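 active means readout at or below -70, meaning at least 70% loss of cells showing the perinucleolar compartment, a nuclear body marking cancer cells; inconclusive means readout between -30 and a set limit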;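 further: plate controls were DMSO wells for no effect and camptothecin positive control wells for full effect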
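Read-out is percentage of cells bearing a perinucleolar compartment, from automated 20x imaging of fixed, Hoechst-stained PC3M PTB-GFP cells. Cells were seeded 4 h, then exposed 16 h to compound (23 nl of library stock) in duplicate plates.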
Tau ThT inhib: qHTS for Inhibitors of Tau Fibril Formation, Thioflavin T Binding; Potency, µM (top dose mostly 57.4 µM), without a hit: at the highest dose activity, negative = inhibition, usual class: inhibitors; Microtubule-associated protein tau (Homo sapiens), P10636; recombinant tau K18 P301L, heparin-induced fibrillization, ThT fluorescence; 270,000 tested, 2.1% active; further: potency means the concentration at half of the fitted maximal effect; nearly all actives have a fitted effect of over 55% in size
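Tau K18 P301L fragment (15 uM unlabeled plus 0.24 uM Alexa 594-labeled) in 100 mM sodium acetate pH 7 with compound, fibrillization induced by 20 uM heparin for 6 hr at 37 C. Thioflavin T (30 uM) added, fluorescence read after 1 hr (ex 450, em 510 nm).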
NPSR antag: qHTS Assay for Antagonists of the Neuropeptide S Receptor: cAMP Signal Transduction; CHO-NPSR cells, cAMP TR-FRET, antagonist mode; Potency, µM (top dose mostly 38.3 µM), without a hit: at the highest dose activity change, negative = inhibition, actives largely listed as inhibitors; 220,000 tested, 1% active; further: potency means the concentration at half of the fitted maximal effect; nearly all actives have a fitted effect of over 50% in size
Target sequence (Q6W5P4 whole entry, looked up): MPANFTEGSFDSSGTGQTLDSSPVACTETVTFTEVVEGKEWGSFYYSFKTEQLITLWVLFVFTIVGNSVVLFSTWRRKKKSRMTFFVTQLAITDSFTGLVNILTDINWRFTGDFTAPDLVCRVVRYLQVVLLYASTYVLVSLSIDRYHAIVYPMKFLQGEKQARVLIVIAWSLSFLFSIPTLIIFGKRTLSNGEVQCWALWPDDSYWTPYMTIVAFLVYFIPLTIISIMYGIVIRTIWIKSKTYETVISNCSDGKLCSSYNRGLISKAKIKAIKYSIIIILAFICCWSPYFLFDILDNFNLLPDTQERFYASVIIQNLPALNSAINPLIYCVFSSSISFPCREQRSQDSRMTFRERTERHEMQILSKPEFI
Tau fluor cs: Counterscreen qHTS for Inhibitors of Tau Fibril Formation, Fluorescence Polarization. AID 1463, 2008. Potency, µM (titrated, usually from 57.7 µM), for inactives: top-dose activity change, negative = decrease. tau K18 P301L (four-repeat tau fragment) Alexa594 fluorescence, heparin fibrillization. 280,000 tested, 0.93% active; further: potency means the concentration at half of the fitted maximal effect; nearly all actives have a fitted effect of over 55% in size
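Human K18 P301L tau (15 uM unlabeled plus 0.24 uM Alexa 594-labeled, final) in 100 mM sodium acetate pH 7 was mixed with compound and 20 uM heparin and incubated 6 hr at 37 C.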
KDM4E inh: qHTS Assay for Inhibitors of Human Jumonji Domain Containing 2E (JMJD2E); AID 2147, 2009; Potency, µM (series often up to 57.1 µM), for inactives: at the top dose activity change, negative = inhibition, most hits filed as inhibitors; Lysine-specific demethylase 4E (Homo sapiens), B2RXH2; 230,000 tested, 1.6% active; JMJD2E catalytic domain, FDH-coupled NADH fluorescence (FDH is formaldehyde dehydrogenase);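 further: potency means the concentration at half of the fitted maximal effect; 0% = wells with enzyme and -100% = buffer wells without enzyme; nearly all actives have a fitted effect of over 50% in size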
* marks the source's active call; other numbers are inactive results; ? = inconclusive; / = no result shown; [ ] = dose if it differs, or a comment. Unless noted, the call rests on the fitted dose curve; in most records, active means well fitted curve in the direction sought with a large enough effect; inconclusive means small, poorly fitted or top-dose-only effect, or another doubt; inactive means no such curve, though single readings can be large; an effect the other way counts as inactive or inconclusive. Unless noted, on the % scale 0 is the no-effect control and ±100 the full control effect.

SMILES	Tau FP inhib	PNC assembly inh	Tau ThT inhib	NPSR antag	Tau fluor cs	KDM4E inh
O=C(CCCCCNC(=O)c1ccccc1)N=Nc1c(O)[nH]c2c(Br)cc(Br)cc12	-1%	/	6.3µM*	-57%	?	4%
CC[C@H]1C(c2ccc(F)cc2)=NN(c2ccccc2)[C@@H]1CO	?	/	?	/	22µM*[quencher]	/
Cc1ccnc(NC(c2cccnc2)c2ccc3cccnc3c2O)c1 (stereo unspecified)	-6%	/	?	-56%	-14%	5.6µM*
COc1ccc(CCNC(=O)c2ccc3c(c2)N(Cc2cc(C)ccc2C)C(=O)c2ccccc2S3=O)cc1OC (stereo unspecified)	-2%	/	3%	/	-18%	/
CCOc1ccc(CCNC(=O)c2ccc3c(c2)c(C)c(C)n3C)cc1	13%	/	?	/	?	/
CCC(C)(C(=O)NC1CCCCC1)N(C)C(=O)c1ccccn1 (stereo unspecified)	6%	-106*	-10%	-11%[46.1 µM]	-6%	-6%
CCOc1ccc(Nc2nc(C)c(NC(=O)c3cccc(OC)c3)c(Nc3ccc(OCC)cc3)n2)cc1	12%	/	?	/	11µM*[quencher]	/
c1cncc(-c2noc(-c3cccc4ccccc34)n2)c1	-4%	-15	?	6%[46.1 µM]	-19%	?
CCOC(=O)NCC(C#CCN(CC)CC)N(CC)CC (stereo unspecified)	0%	-93*	-13%	-5%[46.1 µM]	-3%	-4%
CCOC(=O)c1c(N)n(-c2ccc(Cl)c(Cl)c2)c2nc3ccccc3nc12	1%	/	-1%	/	-2%	/
Cc1cccc(CCNC(=O)C2CCCN(S(=O)(=O)c3cccc4nsnc34)C2)c1 (stereo unspecified)	5%	-95*	-6%	-19%[46.1 µM]	-12%	3%
NC(=O)C1CCN(C(=O)c2ccco2)CC1	-7%	-81*	-2%	5%[46.1 µM]	-1%	5%
Cc1ccc(N=C2NC(=O)/C(=C\c3ccco3)S2)cc1	6%	?	?	-18%	-27%	-8%
CC1(C)Cc2c(C#N)c(OCC(=O)c3ccccc3)nc(-c3ccoc3)c2CO1	0%	-22	-11%	1%[46.1 µM]	-4%	3%
Cc1ccc2c(c1)C=CC(C#N)N2C(=O)c1ccccc1 (stereo unspecified)	0%	-88*	1%	-8%	7%	-10%
CC1(OC(=O)C2CCCC2)C(=O)C=C2C=C(c3ccsc3)OC=C2C1=O (stereo unspecified)	?	/	16µM*	10%	?	-2%
CCOP(=O)(OCC)C(NC(=O)Nc1cccc(Cl)c1)C(N)=O (stereo unspecified)	-3%	-1	4%	27%	-1%	0%
O=C(CCCCCNC(=O)c1ccccc1)N/N=C/c1ccco1	-4%	/	-7%	0%	-3%	-2%
Cc1cccnc1Nc1ncnc(N)c1[N+](=O)[O-]	3%	/	5%	21%	8%	-3%
Cc1nc2nc(-c3ccccc3)cc(=O)n2[nH]1	8%	?	-3%	4%[46.1 µM]	9%	-13%
CCOC(=O)c1cnc2c(ccc3ccccc32)c1Nc1ccccc1O	?	/	2%	/	?	/
Cc1ccc(-c2nc3nc(C)cc(N4CCN(c5cc(Cl)ccc5C)CC4)n3n2)cc1	0%	/	-13%	/	1%	/
CC1(CCc2ccccc2)NC(=S)N(c2ccccc2)N1 (stereo unspecified)	3%	-124*	-3%	-5%	-3%	-3%
CCOc1ccc(C(c2c(O)cc(C)n(Cc3ccco3)c2=O)N2CCCCC2)cc1 (stereo unspecified)	-14%	/	?	/	-12%	/
COc1ccc(NC(=O)Cn2c(=O)n(CCc3ccccc3)c(=O)c3sc4ccccc4c32)cc1	?	/	5%	/	-24%	/
CCN(CC)c1ccc(/C=N/NC(=O)c2ccc3nc[nH]c3c2)cc1	7%	/	2.8µM*	53%	?	?
CCOC(=O)N1CCN(S(=O)(=O)c2cc(C)c(C)cc2C)CC1	-3%	?	-15%	-8%[46.1 µM]	-8%	-2%
O=C(N/N=C/c1ccc(OC(=O)c2ccccc2)c([N+](=O)[O-])c1)c1ccc(O)cc1	-12%	-26	8.9µM*	-24%	?	-14%
